Sampled rows, rich in hits. Any-hit rate of the full collection: about 3.6%.
Pf apPOL block – Pf-apPOL DNA polymerase inhibition; inhibition, % at 10 µM; 210,000 compounds, 0.25% hits; Recombinant Pf-apPOL, molecular beacon fluorescence, 1.5 h
mHTT CaM bind – disrupts binding of mutant huntingtin to calmodulin; P42858; AlphaScreen His-mHTT/GST-CaM binding, luminescence; inhibition, % at 15 µM; 190,000 compounds, 3.6% hits; AID 1671202;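 further: 0% = both proteins with DMSO and 100% = one protein alone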
* = called active by the depositor; i = inactive; x = no result given; + = active, no number. No stated cut-off is given here; in the data, active means inhibition above about 50%; inactive means the rest.

SMILES | Pf apPOL block | mHTT CaM bind
COc1ccccc1-c1nocc1C(N)=O | -1.6 | 6.5
COc1ccc(NC(=O)C2(N(C(=O)Cn3nnnc3N)c3ccccc3)CCCCC2)cc1 | -2.7 | 6.0
Cc1ccc2c(c1)C(=O)N1CCCC1C(=O)N2CC(=O)N1CCN(C(C)C)CC1 (configuration not stated) | -4.2 | -1.3
CS(=O)(=O)N1CCN(c2ccc([N+](=O)[O-])c(N3CCN(Cc4ccccc4)CC3)c2)CC1 | -8.2 | 4.0
N#CC1=C(N)OC2=C(C(=O)CC(c3ccccc3)C2)C1c1ccc(Cl)cc1 (configuration not stated) | -7.5 | -2.2
COc1ccc(OC)c(NC(=O)c2cc(S(=O)(=O)NCc3ccccc3)ccc2F)c1 | -8.2 | 13.0
O=S(=O)(Nc1ccc(Nc2ccccc2)cc1)c1ccccc1 | -1.6 | 88.2*
O=C(O)c1ccc(-c2ccc(F)cc2)o1 | -2.9 | -2.5
CCOc1ccc(S(=O)(=O)N=C2C=CC(=O)C(Br)=C2)cc1 | -4.6 | 73.0*
COCC(=O)Nc1sccc1C(=O)OC | -10.9 | x
O=C(Cc1csc(NC(=O)c2ccc3c(c2)OCO3)n1)NCCc1c[nH]c2ccccc12 | -6.2 | 56.0*
CNC(=O)N1CCCN(C2CCN(Cc3ccccc3)C2=O)CC1 (configuration not stated) | 1.5 | -1.2
COc1ccc(OC)c(NC(=O)c2c(NCc3ccc(OC)c(OC)c3)sc3c2CCC3)c1 | -16.8 | 52.0*
Cc1noc(C2CN(C(=O)CSCc3ccccc3)C2)n1 | -4.5 | -18.1
COc1ccc(N2CCN(CC(O)COc3ccccc3C(C)(C)C)CC2)cc1 (configuration not stated) | 1.6 | 70.7*
O=C(c1cccc(F)c1)N1CCC(n2c(-c3ccco3)nc3cccnc32)C1 (configuration not stated) | -4.8 | 32.7
CCN1c2cc(C)ccc2-n2cccc2C12CCN(C(=O)Nc1cccc(OC)c1)CC2 | 3.5 | 55.5*
N#Cc1c(N)sc2c1CCCC2 | -2.0 | 4.3
O=C1C(Nc2ccccc2)=CC(=NS(=O)(=O)c2cccs2)c2ccccc21 | 0.0 | 92.0*
COc1ccc(N=Cc2cc(Br)cc(Cl)c2O)cc1 | -11.4 | 3.0
Cc1cc(C(=O)N2CCCC2c2cc(C)on2)no1 (configuration not stated) | 0.4 | -5.5
COc1ccccc1NC(=O)c1c(NCc2ccccn2)sc2c1CCC(C)C2 (configuration not stated) | -16.3 | 46.0
Cc1ccc(NC(=O)c2ccc(-c3csc(C)n3)cc2)c(C)c1 | -6.5 | 0.2
O=C(Nc1cccc(-c2ccc(N3CCOCC3)nn2)c1)c1ccc2nsnc2c1 | 2.0 | -5.7
COc1ccc(C(O)=C2C(=O)C(=O)N(Cc3cccnc3)C2c2ccc([N+](=O)[O-])cc2)cc1C (configuration not stated) | -1.3 | -2.7
SMILES | Pf apPOL block | mHTT CaM bind
O=C1CSC(c2ccc(Cl)cc2)N1c1ccc(F)cc1F (configuration not stated) | -1.6 | -2.0
Cc1cc(C)c(C)c(S(=O)(=O)N2CCC(c3noc(-c4ccccc4)n3)CC2)c1C | -4.2 | -4.9
Oc1c(Cl)cc(Cl)cc1C=Nc1cccc2cccnc12 | 5.9 | 55.0*
COc1nccnc1NS(=O)(=O)c1ccc(NC(=O)c2ccccc2Cl)cc1 | -8.0 | 18.0
Cc1nnc(NC(=O)c2ccc(S(=O)(=O)N(CC(C)C)CC(C)C)cc2)o1 | -74.4 | 51.0*
O=C(NC1CC1)C1CCc2sc(C(=O)N3CCCCCC3)cc2C1 (configuration not stated) | 0.3 | -6.1
COc1ccc(-c2nnc3ccc4ccccc4n23)cc1OC | -0.3 | 2.0
COC(=O)C1=C(N)CCS1 | 10.7 | x
O=C(O)c1ccccc1NCc1ccc(Cl)cc1 | 34.4 | 12.1
CC(C)CCN1CCCC(c2nc(-c3cnccn3)n[nH]2)C1 (configuration not stated) | 4.2 | 34.3
CCc1ccc(S(=O)(=O)N=C2C=C(Nc3ccc(O)cc3)C(=O)c3ccccc32)cc1 | -8.7 | 72.0*
N#CC1=C(N)OC2=C(C(=O)CC(c3ccccc3)C2)C1c1ccc(Cl)cc1Cl (configuration not stated) | -6.5 | 68.8*
O=S(=O)(Nc1ccc(F)cc1)c1cccnc1Nc1cccc(Cl)c1 | 5.9 | 93.3*
CCC(C)NC(=O)C1(C)CCC(=O)N1CCc1ccc(C)cc1 (configuration not stated) | -14.6 | 1.0
COCCN1C(=O)/C(=C/c2cccs2)SC1=S | x | 29.5
CC(C)C(=O)N1CCN(c2nc(CN3CCOCC3)cs2)CC1 | -0.8 | -4.3
Cc1cccc(NC(=O)N2CC3CCCN3c3ccccc32)c1C (configuration not stated) | -2.7 | 30.4
O=C(c1c[nH]c2ccccc12)N1CCC2(CC1)NC(=O)N(Cc1ccccc1)C2=O | 1.9 | 62.1*
Cn1nc(C(=O)NCc2ccccc2)c2c1CCN(C(=O)c1cccc(Cl)c1)C2 | -10.6 | 81.4*
CC[C@H]1c2[nH]c3ccc(C(C)C)cc3c2[C@@H]2CCN3C(=O)CCC[C@H]1[C@H]23 | -9.2 | 71.3*
COCCNC(=O)C1CCN(Cc2cc3ccccc3n2Cc2cccc(Cl)c2)CC1 | 0.5 | 91.3*
Brc1cccc(CNc2cc3c(cc2Br)OCCO3)c1 | 1.5 | 78.0*
COc1cc(OC)c(OC)cc1/C=C1\NC(=O)N(Cc2ccc(Cl)cc2)C1=O | -9.3 | -1.0
CCOC1=NN(c2ccc([N+](=O)[O-])cc2)C(=O)/C1=C/c1cc(OC)ccc1OC | 0.1 | 7.0
CC(C)c1ccc(CN2CC(C(=O)Nc3ccccc3)CC2=O)cc1 (configuration not stated) | -2.7 | 12.2
SMILES | Pf apPOL block | mHTT CaM bind
NS(=O)(=O)c1ccc(S(=O)(=O)Nc2ccccc2C(F)(F)F)cc1 | -2.1 | -7.0
CN(CC#N)C(=O)c1cccn1-c1cccnc1 | 2.2 | -3.9
O=C(Nc1ccccc1Cl)N1CCC2(CC1)Nc1cc(F)ccc1-n1cccc12 | -1.4 | 34.5
NNc1ncc(Cl)cc1Cl | -30.5 | 99.8*
CNC(=O)/C(=C\c1ccc(OC)cc1)NC(=O)c1ccco1 | 6.8 | -3.7
CC1=CC(=O)C(C(C)C)=C/C1=N\OC(=O)c1ccccc1C | 1.7 | i
COc1ccccc1C1=NOC(C(=O)Nc2cc(Br)ccc2O)C1 (configuration not stated) | -1.9 | 33.4
COc1cc(C2CC(=O)Oc3ccc(C(C)(C)C)cc32)cc(OC)c1OC (configuration not stated) | -1.0 | 29.8
O=C1C(=O)N(Cc2csc(-c3ccc(Cl)cc3)n2)c2ccc(Br)cc21 | 0.3 | 46.0
COc1ccc(C(=O)N2CCc3c(c(C(=O)NCc4ccccc4)nn3C)C2)cc1OC | -9.9 | 75.1*
CCc1nc(SCC(=O)c2ccc(O)cc2O)n[nH]1 | -4.1 | 71.2*
COc1cccc(CN2CCc3c(cc(C(=O)Nc4cccc(C)c4C)n3C)C2)c1 | 1.2 | 43.1
COc1ccccc1N(C)c1cc2c(c3c1ccn3C)C1CCC2O1 (configuration not stated) | -2.5 | 67.2*
COCCC(=O)N1CCC(NC(=O)c2cccnc2)C(c2nc(C)no2)C1 (configuration not stated) | -3.0 | -2.8
COc1ccc(C(CCN2CCCC(C)C2)c2c(OC)cc(OC)c3c(-c4ccccc4)cc(=O)oc23)cc1 (configuration not stated) | -3.3 | 99.8*
O=C1OC2(CCCC2)OC(=O)C1=Cc1ccc(Br)cc1 | -1.1 | 13.0
Cc1cccc(C)c1NC(=O)c1ccco1 | -6.0 | -9.0
CC(=O)NC(c1ccccc1)c1cc([N+](=O)[O-])c2cccnc2c1O (configuration not stated) | -0.5 | 100.3*
COc1ccc(/C=C2\CCCC(C(=O)C(F)(F)F)=C2O)cc1 | 13.3 | 55.0*
C/C(Cl)=C\CSc1nc2c(c(=O)[nH]c(=O)n2C)n1CCC(C)C | -1.8 | 4.0
Fc1ccc(CN2CCc3nc(Nc4ccc5c(c4)OCCO5)ncc3C2)c(F)c1 | -2.9 | 58.2*
C=CCNC(=O)CSc1nnnn1-c1ccccc1OCC | -6.7 | -8.5

Screening data from PubChem BioAssay.
